# Keap1 Nrf2 FP – disrupts human Keap1 binding to Nrf2 peptide. Q14145. Keap1 Kelch-Nrf2 peptide fluorescence polarization, 1536-well. inhibition, % at 9.4 µM. hit rate 0.15% among 340,000; in the data active = inhibition above about 12%;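 note: human Keap1 Kelch domain with fluorescein labeled Nrf2 9mer peptide probe; higher means more block of Keap1 binding to Nrf2 peptide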
# Target sequence (Q14145 whole entry, looked up, the tested form may be a part): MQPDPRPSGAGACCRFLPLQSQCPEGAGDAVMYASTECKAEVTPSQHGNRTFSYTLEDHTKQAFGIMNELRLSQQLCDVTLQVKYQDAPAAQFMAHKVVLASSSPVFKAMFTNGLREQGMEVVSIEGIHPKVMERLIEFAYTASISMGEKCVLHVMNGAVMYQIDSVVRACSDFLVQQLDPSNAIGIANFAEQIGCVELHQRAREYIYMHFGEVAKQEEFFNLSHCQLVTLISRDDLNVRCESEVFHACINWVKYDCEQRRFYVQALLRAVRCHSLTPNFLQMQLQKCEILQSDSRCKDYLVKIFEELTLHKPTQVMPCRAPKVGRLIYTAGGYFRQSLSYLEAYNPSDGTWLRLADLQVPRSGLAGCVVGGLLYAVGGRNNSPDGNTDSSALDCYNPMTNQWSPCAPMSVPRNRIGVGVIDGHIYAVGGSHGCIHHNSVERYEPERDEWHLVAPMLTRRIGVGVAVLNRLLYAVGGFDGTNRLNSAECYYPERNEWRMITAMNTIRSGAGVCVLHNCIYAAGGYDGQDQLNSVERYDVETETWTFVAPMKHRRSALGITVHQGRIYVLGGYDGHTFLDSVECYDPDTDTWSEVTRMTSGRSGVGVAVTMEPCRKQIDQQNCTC
# RTF Ca sens inh – cardiac RTF calcium desensitization | P19429+P45379 | inhibition, % at 7.15 µM | hit rate 0.12% among 340,000 | AID 493244 | IANBD-labeled cardiac RTF, Ca2+ fluorescence;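 active = inhibition above the mean inhibition of all tested compounds plus 3 SD, cut at about 17% in these data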;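 note: assay run at fixed EC70 calcium of 1.6 mM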
# C-LANA FP – inhibitors of KSHV LANA C-terminal domain DNA binding. MBP-C-LANA/FAM-LBS DNA binding, fluorescence polarization. inhibition, % at 9 µM. hit rate 0.078% among 340,000. AID 504423;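 active = highest replicate inhibition at or above 60% at 9 µM, even if other replicates fall short; inactive = all replicates below 60% inhibition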
# E coli Lon inh – E. coli protease La inhibition; P0A9M0; purified E. coli Lon protease, fluorescence polarization; inhibition, % at 7.94 µM; hit rate 0.42% among 360,000; in the data active = inhibition above about 13%, passing the limit was not always enough
# RTF Ca sens act – increases calcium sensitivity of human cardiac regulated thin filaments. P19429+P45379. IANBD-labeled TnC RTF fluorescence at EC20 calcium; 0% EC20 calcium, 100% full calcium. activation, % at 7.2 µM. hit rate 0.24% among 340,000;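 active = activation above the mean over all tested compounds plus 3 SD, cut at about 30% in these data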;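 note: rise in fluorescence read as greater calcium sensitivity of cardiac thin filaments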
# A number is an active result; - = inactive; . = no result shown. In the library only some 0.82% were active in any assay of this set; here they are far more common.
SMILES,Keap1 Nrf2 FP,RTF Ca sens inh,C-LANA FP,E coli Lon inh,RTF Ca sens act
Cc1ccc(NC2=CC(=O)C(=O)c3ccccc32)c(C)c1,-,-,-,-,-
CCCCC(=O)Nc1ccc(C(=O)Nc2ccc(OC)cc2[N+](=O)[O-])cc1,-,-,-,-,81
CCC(=O)N1CCCC(C)(C(=O)Nc2ccc3scnc3c2)C1 (stereo unspecified),.,.,.,-,.
CCN1/C(=C/C=C/c2oc3ccc(-c4ccccc4)cc3[n+]2CC)Oc2ccc(-c3ccccc3)cc21,-,-,-,.,998
COc1ccc(S(=O)(=O)NCc2ccc(C(=O)NCCN(C)Cc3ccccc3)cc2)cc1,.,.,.,-,.
CCc1ccc(C2C(C#N)=C(N)C(C#N)(C#N)C3=CCC(C(C)(C)C)CC32)cc1 (stereo unspecified),-,-,-,26,-
Cc1cc(C)cc(C(O)c2ncc(-c3ccc(F)cc3)[nH]2)c1 (stereo unspecified),.,.,.,-,.
COc1ccc(CC(=O)NCC(=O)N/N=C/c2ccc(C)o2)cc1,-,-,-,-,-
Cc1nc(CCNC(=O)CC2C(=O)NCCN2CC(C)C)nc2c1CCC2 (stereo unspecified),-,-,-,-,-
COc1ccc(CCNC(=O)CCCCCNc2nc(=S)[nH]c3ccccc23)cc1OC,-,-,-,-,-
Nc1c(/C=C2/C=CC(=O)C(O)=C2)c(=O)nc2sc(CC(=O)N3CCCCC3)nn12,-,-,108,-,-
CCN(CC)c1ccc2cc(C(=O)Nc3ccccn3)c(=O)oc2c1,-,-,-,-,53
CC1(C)CC(=O)c2cnc(NCC3CCCO3)nc2C1 (stereo unspecified),-,-,-,-,-
CCOC(=O)C1C(=O)NC(SCC(N)=O)=C(C#N)C1c1ccccc1OCC (stereo unspecified),-,-,-,-,38
CCCC(=O)N1CCC1(C)C(=O)Nc1ccc(-n2cccc2)cc1 (stereo unspecified),.,.,.,-,.
Cc1cc(C(N)=O)c2ccccc2n1,-,-,-,-,-
O=C1C2C3C=CC(CC3)C2C(=O)N1c1ccc(F)cc1 (stereo unspecified),-,-,-,-,-
COc1cccc(C(NC(C)=O)c2nc(-c3csc4ccccc34)cs2)c1 (stereo unspecified),.,.,.,-,.
CCCCn1nc(C(=O)NC2CCCCC2)c2ccccc2c1=O,.,.,.,-,.
C[n+]1ccc(/C=C/c2c[nH]c3ccc(F)cc23)cc1,-,-,-,-,102
CCOC(=O)Cn1c(=O)c(-c2cc(Br)ccc2N)nc2ccccc21,-,-,-,-,44
Nc1c(C(=O)NCC2CCCO2)sc2nc3c(c(-c4ccco4)c12)CC/C3=C\c1ccco1 (stereo unspecified),-,25,-,-,-
COCCN(CCOC)Cc1c(O)ccc2c1O/C(=C\c1ccco1)C2=O,-,-,65,-,69
COc1cc(C2C(C#N)=C(N)OC3=C2C(=O)CCC3)c([N+](=O)[O-])cc1OC (stereo unspecified),-,-,-,50,-
O=C(CN(Cc1ccco1)C(=O)c1ccccc1F)Nc1ccccc1C(F)(F)F,-,-,-,-,-
SMILES,Keap1 Nrf2 FP,RTF Ca sens inh,C-LANA FP,E coli Lon inh,RTF Ca sens act
CC(C)(O)CN(CCCNC(=S)Nc1ccccc1)C(=S)Nc1ccccc1,-,-,-,-,-
O=C1C=C(NCc2ccncc2)CC(c2ccccc2)C1 (stereo unspecified),-,-,-,-,-
CCN(CC)c1ccc2cc(NC(=O)CCC(=O)O)c(=O)oc2c1,-,-,-,-,70
Cc1cc(/C=C2/C(=O)N(C)C(=S)N2C)ccc1N1CCCC1,-,-,-,-,32
CC1(C(=O)NCc2cccs2)Cc2c(-c3cccc(C(F)(F)F)c3)ccnc2O1 (stereo unspecified),.,.,.,-,.
COc1cccc(CN(C)C(=O)c2ccc(S(=O)(=O)Nc3cccc(C)c3C)cc2)c1OC,.,.,.,-,.
CC(=O)N1CCCN(Cc2nc(C3(c4ccc(C)cc4)CCCC3)no2)CC1,-,-,-,-,-
Nc1c(/C=C2/C=CC(=O)C(O)=C2)c(=O)nc2sc(CC(=O)N3CCCC3)nn12,-,-,109,-,-
O=C(NCCc1ccccc1)c1cccc(NC(=O)C2CCCCC2)c1,-,-,-,-,-
COc1cc(N2CCCC2)c(OC)cc1/C=C1/NC(=S)NC1=O,-,-,-,-,79
CCOC(=O)C1=C(Cc2ccc(OC)cc2)C(=O)c2ccccc2C1=O,-,-,-,28,-
NS(=O)(=O)c1ccc(N2N=C(c3ccccc3)CC2c2ccccc2)cc1 (stereo unspecified),-,-,-,-,43
NS(=O)(=O)c1ccc(CCNc2nn3c(-c4cccc(OC(F)(F)F)c4)cnc3s2)cc1,.,.,.,-,.
CCCN1C(=O)/C(=C/c2ccc(N3CCCC3)c(C)c2)NC1=S,-,-,-,-,68
COc1cc(/C=N/NC(=O)c2cc(-c3ccco3)nc3ccccc23)cc(OC)c1O,-,-,-,-,-
CC1=Nc2ccccc2/C1=C\c1nc(-c2ccc(F)cc2)oc1O,-,-,-,-,84
Cn1cc(/C=C/c2cc[n+](C)cc2)c2cc(Cl)ccc21,-,-,-,-,206
Oc1[nH]c2ccccc2c1N=Nc1ccc(F)cc1,-,-,-,-,34
O=c1oc2c(O)c(O)cc3c(=O)oc4c(O)c(O)cc1c4c23,-,102,127,-,-
O=C(O)c1cccc2cccc(-c3c4ccc(=O)c(O)c-4oc4c(O)c(O)ccc34)c12,-,79,87,-,-
CCN(CC)c1ccc2cc(C(C)=O)c(=O)oc2c1,-,-,-,-,153
Cc1ccc(NC(=O)Cn2nnc3ccccc3c2=O)cc1,-,-,-,-,-
CCOc1ccc(N)c(SSc2cc(OCC)ccc2N)c1,-,-,-,-,-
CC1=C(C#N)C(=O)OC(C)(C)C1,19,-,-,-,-
O=C(Nc1ccccc1F)c1coc(=O)c(Br)c1,-,-,87,-,-
SMILES,Keap1 Nrf2 FP,RTF Ca sens inh,C-LANA FP,E coli Lon inh,RTF Ca sens act
O=C(NCc1cc(Cl)cc(Cl)c1)c1ccc2sc([C@H]3C[C@H](O)[C@@H](CO)O3)nc2c1,.,.,.,-,.
CCN(CC)c1ccc(/C=C(/C#N)c2nc3ccccc3[nH]2)c(OC(C)C)c1,-,-,-,-,148
CCCOc1ccc(N)cc1N,-,-,-,-,32
Nc1c(/C=C2/C=CC(=O)C(O)=C2)c(=O)nc2sc(CC(=O)N3CCOCC3)nn12,-,-,110,-,-
O=C(NCCc1ccc(F)cc1)C1CCC(=O)N(CC2CCCCC2)C1 (stereo unspecified),.,.,.,-,.
CN1/C(=C/C=C(C#N)C#N)C(C)(C)c2ccccc21,-,-,150,-,-
O=C(Nc1nc2c(s1)CN(Cc1ccccc1)CC2)c1cccc(S(=O)(=O)N2CCc3ccccc32)c1,-,-,-,-,67
CCOC(=O)c1c(C)oc2c1c(C=NC1CCS(=O)(=O)C1)c(O)c1ccccc12 (stereo unspecified),-,-,-,-,-
CC1CCCN(C(=O)C2CCCN(S(=O)(=O)c3cccc4nsnc34)C2)C1 (stereo unspecified),-,-,-,-,-
O=C1C=C(O)c2c(O)cc(O)c(O)c2C1=O,19,31,117,-,-
Cn1cc(/C=C/c2cc[n+](C)cc2)c2cc(F)ccc21,-,-,-,-,317
